Assay results published in PubChem BioAssay (NCATS).
Several values for one entry are separate records, joined by “and”; a condition that tells them apart may be missing. Equal values may be shown once. Records with an inconclusive call do not appear. Entries that show only a call come without a potency. Activity calls are given as the source filed them. Calls come from the whole dose curve; as a rule, active = well fitted curve in the direction sought with a large enough effect; inconclusive = small, poorly fitted or top-dose-only effect, or another doubt; inactive = no such curve, though single readings can be large; an effect the other way counts as inactive or inconclusive.

Columns and labels:
[1] = target: Cellular tumor antigen p53 (Homo sapiens) (UniProt P04637); assay: Primary qHTS for small molecule compounds that upregulate eGFP-tagged delta133p53alpha (in N-terminal) cells. (AID 2060322); conditions: NCI-H358 eGFP-delta133p53alpha fluorescence, 24 h; activation: active compounds read high; note: nearly all actives have a fitted effect of over 75% in size; note: potency is the fitted concentration of half-maximal effect;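 for activation: cells pre-induced with doxycycline then dosed without doxycycline; series mostly up to about 56 µM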
Summary of the method: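 NCI-H358 cells pre-induced 24 h with 10 ng/ml doxycycline for eGFP-delta133p53alpha, plated dox-free and exposed 24 h at 37C to titrated compounds. Fixed, Hoechst-stained; gated GFP peak intensity by laser scanning cytometry, normalized to DMSO (0%) and 57.5 uM 5-azacytidine (100%).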

[2] = target: Aldehyde dehydrogenase, mitochondrial (Homo sapiens) (UniProt P05091); assay: qHTS for Inhibitors of the Aldehyde Dehydrogenase Family (ALDH2) Primary screen (AID 2061308); note: nearly all actives have a fitted effect of over 55% in size
[3] = target: Retinaldehyde dehydrogenase 3 (Homo sapiens) (UniProt P47895); assay: qHTS for Inhibitors of the Aldehyde Dehydrogenase Family (ALDH1A3) Primary screen (AID 2061315)

Sequence of Cellular tumor antigen p53 (Homo sapiens) (P04637 whole entry, looked up): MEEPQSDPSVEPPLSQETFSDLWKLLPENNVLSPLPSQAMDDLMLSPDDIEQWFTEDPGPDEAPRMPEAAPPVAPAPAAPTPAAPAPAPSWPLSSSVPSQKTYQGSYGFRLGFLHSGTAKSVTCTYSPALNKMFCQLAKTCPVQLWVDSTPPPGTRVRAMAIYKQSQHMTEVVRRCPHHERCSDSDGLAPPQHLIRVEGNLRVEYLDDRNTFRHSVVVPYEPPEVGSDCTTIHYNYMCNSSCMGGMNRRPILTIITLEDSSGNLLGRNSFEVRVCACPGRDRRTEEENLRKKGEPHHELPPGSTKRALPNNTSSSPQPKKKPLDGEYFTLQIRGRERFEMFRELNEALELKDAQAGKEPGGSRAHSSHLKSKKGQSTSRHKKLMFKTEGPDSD

| Compound | activation [1] | Potency [2] | Potency [3] | Potency [1] |
| --- | --- | --- | --- | --- |
| O=C(NCCO)c1cccc(-c2cc(Nc3ccc(OC(F)(F)F)cc3)ncn2)c1 | 1.79% (inactive) | inactive | inactive | – |
| C[C@]12CC[C@@H]3c4ccc(O[C@@H]5O[C@H](C(=O)O)[C@@H](O)[C@H](O)[C@H]5O)cc4CC[C@H]3[C@@H]1CCC2=O | -7% (inactive) | inactive | inactive | – |
| C/C1=C\CC[C@]2(C)O[C@@H]2[C@H](O)[C@H](C(C)C)[C@H](OC(=O)/C=C/c2ccccc2)C1 | 6.25% (inactive) | inactive | inactive | – |
| CC(=O)OCC(Cc1ccccc1)NC(=O)C(Cc1ccccc1)NC(=O)c1ccccc1 (stereo unspecified) | -13% (inactive) | inactive | inactive | – |
| CCC(C)/C=C(C)/C=C/C1=CC2=C(Cl)C(=O)C(C)(OC(C)=O)C(=O)C2=CN1C(CC(=O)O)C(=O)O (stereo unspecified) | 9.82% (inactive) | inactive | inactive | – |
| COC1=CC(=O)O/C1=C(/OC)[C@@H]1O[C@H]1c1ccccc1 | -3.05% (inactive) | inactive | inactive | – |
| CC(C)c1ccc2c(c1)C(=O)CC1C(C)(C(=O)O)CCCC21C (stereo unspecified) | 3.57% (inactive) | inactive | inactive | – |
| COc1cc(O)c([C@@H](CC(=O)N2CC(C)CC(C)C2)c2ccc3c(c2)OCO3)c(OC)c1 (stereo partly specified) | 28.3% (inactive) | inactive | inactive | – |
| COc1cc2oc(-c3ccc(O)cc3O)cc2c(OC)c1CC=C(C)C | 9.82% (inactive) | inactive | inactive | – |
| CC1=CCC2C(C)(C)CCCC2(C)C1CC12OC1C(O)C(CO)=CC2O (stereo unspecified) | -16.8% (inactive) | inactive | inactive | – |
| CC1=C2C[C@@]3(C)[C@@H](CCC[C@@H]3C)C[C@@]2(O)OC1=O | -4.46% (inactive) | inactive | inactive | – |
| CC(C)(C)c1ccc(NC(=O)N2CCN(c3ncccc3Cl)CC2)cc1 | -11.5% (inactive) | inactive | inactive | – |
| COc1cc(O)c2c(c1)C1=C[C@H](O)[C@@H](O)C[C@]1(C)OC2=O | 1.53% (inactive) | inactive | inactive | – |
| C=C1CC2C3(C)C(OC(C)=O)CC(=O)OC(C)(C)C3C(O)C(OC(C)=O)C2(C)C2C(=O)OC(C)C(=O)C12C (stereo unspecified) | -19.8% (inactive) | inactive | inactive | – |
| CC(C#N)C(C)O[C@@H]1O[C@H](CO)[C@@H](O)[C@H](O)[C@H]1O (stereo partly specified) | 24.1% (inactive) | inactive | inactive | – |
| Cc1nc(Nc2n[nH]c3c2CN(C(=O)NC(CN(C)C)c2ccccc2)C3(C)C)c2sccc2n1 (stereo unspecified) | – | inactive | inactive | 10.7 µM (active) |
| CC(C)(C)NC(=O)[C@@H]1CN(Cc2cccnc2)CCN1C[C@@H](O)C[C@@H](Cc1ccccc1)C(=O)N[C@H]1c2ccccc2C[C@H]1O | -2.82% (inactive) and 2.86% (inactive) | inactive | inactive | – |
| C/C=C(\C)C(=O)OCC1OC(OC2OC(COC(=O)/C(C)=C/C)C(OC3OC(CO)C(OC(=O)/C(C)=C/C)C(OC(=O)/C(C)=C/C)C3O)C(O)C2O)C(O)C(O)C1OC1OC(CO)C(OC(=O)/C(C)=C/C)C(OC(=O)/C(C)=C/C)C1O (stereo unspecified) | -19.8% (inactive) | inactive | inactive | – |
| C=C[C@@]1(C)CCC2C(=CCC3[C@]2(C)CCC[C@@]3(C)C(=O)O)C1 (stereo partly specified) | -12.2% (inactive) | inactive | inactive | – |
| COc1c(-c2ccc(O)cc2)cc(OC)c2c1oc1cc(O)c(OC3OC(CO)C(O)C3O)cc12 (stereo unspecified) | 1.79% (inactive) | inactive | inactive | – |
| CC1=C2C(=O)C=C(CO)C2C2OC(=O)C(CS(=O)(=O)O)C2C(OC(=O)Cc2ccc(O)cc2)C1 (stereo unspecified) | -22.1% (inactive) | inactive | inactive | – |
| CCC/C=C/C=C/C1CC(O)C2(O)C(=O)OCC12 (stereo unspecified) | 6.11% (inactive) | inactive | inactive | – |
| C/C=C(\C)C(=O)OC1C2(O)CC3=C4CC(=O)OC(c5ccoc5)C4(C)CCC3C(C)(C2=O)C(C(OC(C)=O)C(=O)OC)C1(C)C (stereo unspecified) | -7.63% (inactive) | inactive | inactive | – |
| Cc1nc2sc(C(=O)NCc3ccncc3)c(N)c2c(C)c1Cl | 11% (inactive) | inactive | inactive | – |
| CC/C=C/C=C/C1(C)OC(CC(CO)OC)=CC1=O (stereo unspecified) | 1.79% (inactive) | inactive | inactive | – |
| CC1=CC(=O)[C@@]2(C(C)C)C[C@@H]12 | 17.7% (inactive) | inactive | inactive | – |
| COC1CC(=O)C23C(=O)NC(Cc4c[nH]c5ccccc45)C2C(C)C2(C)OC2C3/C=C/CC(C)CC1O (stereo unspecified) | – | inactive | inactive | 13.1 µM (active) |
